From PubChem
A selection: hits, their analogues and other compounds. The true share with any hit is near 21%.
Pf growth 48h: Primary qHTS for delayed death inhibitors of the malarial parasite plastid, 48 hour incubation; P. falciparum luciferase growth in erythrocytes, 48 h; actives 5.9% (n = 310,000); Potency, µM (titrated, usually from 28.7 µM), for inactives: at the highest dose activity change, negative = inhibition, most hits filed as inhibitors; AID 504832, 2011; active = well fitted inhibition curve with a large enough effect; inconclusive = small, poorly fitted or top-dose-only effect, or another doubt; inactive = no such curve, though single readings can be large or run the other way; also: potency is read from the fitted curve at half-maximal effect; % is scaled to controls: 0 for no effect and ±100 for the full control effect
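A one-generation exposure of luciferase-tagged malaria parasites in RPMI 1640/Albumax erythrocyte culture, 37 C and 5% CO2. Inhibition is inferred from decreased luminescence after adding detection reagent.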
Shiga toxin inh: A qHTS for Small Molecule Inhibitors of Shiga Toxin. AID 2315, 2010. actives 9.2% (n = 290,000). inhibition, % at 38.7 µM. Vero cells, Shiga toxin protein synthesis inhibition reporter; in the data active = inhibition mostly above about 28%, no sharp cut-off; inactive = mostly below about 43%; also: 0% is about no effect
CHX counter: Cycloheximide Counterscreen for Small Molecule Inhibitors of Shiga Toxin; cell reporter, cycloheximide protein synthesis inhibition counterscreen; max response, %; actives 12% (n = 300,000); AID 2314, 2010; in the data active = max response mostly above about 13%, no sharp cut-off; inactive = mostly below about 14%; also: read at 38.3 µM for the half of the compounds with a filed dose; 0% is about no effect
Pf growth 96h: Primary qHTS for delayed death inhibitors of the malarial parasite plastid, 96 hour incubation; Potency, µM (highest dose often 28.7 µM), inactives show at the highest dose activity change, negative = inhibition, most hits filed as inhibitors; P. falciparum luciferase reporter growth, 96 h; actives 6.9% (n = 320,000); active = well fitted inhibition curve with a large enough effect; inconclusive = small, poorly fitted or top-dose-only effect, or another doubt; inactive = no such curve, though single readings can be large or run the other way; also: potency is read from the fitted curve at half-maximal effect; % is scaled to controls: 0 for no effect and ±100 for the full control effect
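Two-generation exposure (96 h) targets delayed-death phenotype. Reporter parasites carrying integrated firefly luciferase, in red cells at 2% hematocrit and 0.05% parasitemia final, kept at 37 C, 5% CO2; luminescence loss indicates inhibition.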
SARS PLpro yeast: qHTS of Yeast-based Assay for SARS-CoV PLP. AID 485353, 2010. Potency, µM (titrated, usually from 32.9 µM), for the others: at the highest dose activity, positive = growth rescue, actives largely listed as activators. actives 0.19% (n = 330,000). S. cerevisiae expressing SARS-CoV PLpro, growth rescue; also: potency is read from the fitted curve at half-maximal effect; 0% is about no effect; nearly all actives have a fitted effect of over 55% in size
NS1 inh: qHTS Assay for Inhibitors of Influenza NS1 Protein Function; Potency, µM (doses to about 46.1 µM), without a hit: at the top dose activity, positive = more growth; actives 0.4% (n = 270,000); also: potency is read from the fitted curve at half-maximal effect; actives are rising curves; nearly all actives have a fitted effect of over 50% in size
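Recovery from NS1-induced slow growth read by OD600 in budding yeast switched to galactose assay medium (pH 6.0, -URA) at 1:100 dilution. Compound 23 nl per well; the matching strain lacking NS1 serves as control.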
Numbers without * were called inactive; i = inactive; ? = inconclusive; nt = no result shown; [ ] = remark or other dose. Unless noted, calls follow the shape of the full dose curve.

SMILES | Pf growth 48h | Shiga toxin inh | CHX counter | Pf growth 96h | SARS PLpro yeast | NS1 inh
O=[N+]([O-])c1cccc(-c2n[nH]c(=S)n2-c2ccccc2)c1 | 7% | -12 | 0 | 21% | 2% | 13%
CCN1CCN(Cc2ccc(NC(=O)c3cc(NC(=O)C4=NN(c5ccccc5)C(=O)C4)cc(OC)c3)cc2C(F)(F)F)CC1 | 0.93µM* | 12 | 3 | 0.33µM* | 0% | 1%
Cc1ccc2c(cnn2C(=O)CCC(=O)N2CCCCC2C)c1 (stereo not given) | 4% | -2 | -4 | ? | -6% | -39%
Cc1c(NC(=O)COC(=O)CSc2ccc(C(N)=O)cc2[N+](=O)[O-])c(=O)n(-c2ccccc2)n1C | 10% | -13 | 5 | -17% | 19% | 12%
O=C(c1cccs1)N1CCN(Cc2ccccc2[N+](=O)[O-])CC1 | -7% | 11 | -2 | 25% | 1% | 7%
COc1cc2c(cc1OC)C(SC)=NC1(CCCC1)C2 | 10µM* | -10 | -2 | -23% | -1% | -6%
O=C(CSc1ccccn1)N/N=C/c1cc([N+](=O)[O-])ccc1O | ? | -8 | -2 | ? | 0% | -144%
CC(=O)c1c(C)[nH]c(C(=O)Nc2cccc(C(F)(F)F)c2)c1C | 4.1µM* | 73* | 32* | 1.9µM* | -14% | -3%
CN(C(=O)CC1C(=O)NCCN1Cc1ccc(F)c(F)c1)C1CCCCC1 (stereo not given) | -3% | 18 | -2 | ? | -6% | 9%
CCO[C@H]1OC(C(=O)N2CCN(Cc3ccccc3)CC2)=C[C@@H](c2ccc(C(F)(F)F)cc2)[C@@H]1CCCO | ? | -2 | 1 | 1.5µM* | 1% | 1%
COc1ccc(CCN(Cc2ccccn2)C(=S)Nc2ccccc2Cl)cc1OC | ? | 21 | -6 | 13µM* | 5% | nt
CC(=Nc1cccc(C)c1)c1sc2ccccc2c1O | 118% | 109* | 45* | 216% | -22% | 0%
CCN1CCN(c2ccc(S(=O)(=O)N3CCOCC3)cc2NC(=O)/C=C/c2ccc(OC)cc2OC)CC1 | 10µM* | nt | nt | ? | 7% | nt
CCc1ccc(C(=O)c2cncc(Br)c2)cc1 | ? | 49* | 35* | nt | nt | 6%
CC1CCCN(S(=O)(=O)c2ccc(C(=O)Nc3nnc(-c4ccco4)o3)cc2)C1 (stereo not given) | 12µM* | -6 | -1 | ? | 1% | -9%
COc1ccc(C2CC(c3ccccc3)=NN2C(=O)CSc2ncn[nH]2)cc1 (stereo not given) | ? | 36 | 17* | ? | -1% | nt
C/C(CC(=O)Nc1cc(C)ccn1)=N\NC(=O)c1ccc(C(C)(C)C)cc1 | 21% | 24 | 2 | 28% | 9% | 11%
Cc1oc2c(Cl)c(Cl)c(O)c(CN(C)C)c2c1C(=O)c1ccc(Cl)cc1 | ? | -7 | -2 | 103% | -13% | 30%
O=C(Nc1ccc2oc(-c3ccccc3)nc2c1)c1cc(-n2cnnc2)ccc1Cl | -24% | 84* | 28* | -26% | 0% | nt
COc1cc2c(c(OC)c1OC)-c1ccc(O)c(=O)cc1[C@@H](NC(C)=O)CC2 | nt | nt | nt | nt | -4% | nt
Cc1cccc(Nc2nnc(SCC(=O)Nc3ccc(C(=O)O)cc3)s2)c1 | 63% | -15 | 3 | 65% | -3% | nt
CCOc1ccc(C(C(=O)NC2CCCC2)N(Cc2ccccc2)C(=O)c2nsc(Cl)c2Cl)cc1 (stereo not given) | 13µM* | 11 | 15* | ? | ? | 1%
C[C@@]12C(=O)N(CCO)CC(=O)N1[C@H](/C=C/c1ccccc1)[C@@H]1C(=O)N(c3ccccc3)C(=O)[C@@H]12 | 0% | 4 | 8 | 39% | 0% | -3%
CC1Nc2ncnc(N3CCN(c4ccccn4)CC3)c2N(Cc2ccccc2)C1=O (stereo not given) | 12µM* | nt | nt | 2.6µM* | -4% | nt
Cc1ccc(N(Cc2ccccc2)Cc2ccccc2)cc1 | nt | nt | nt | nt | nt | -14%
SMILES | Pf growth 48h | Shiga toxin inh | CHX counter | Pf growth 96h | SARS PLpro yeast | NS1 inh
COC(=O)c1ccc(N2CCCCC2)c(N)c1 | 77% | 100* | 57* | -22% | 0% | 1%
COc1cccc2cc(C(=O)C3=C(O)C(=O)N(CCN4CCOCC4)C3c3ccc(C)o3)oc12 (stereo not given) | -14% | -9 | 5 | -9% | -12% | 19%
O=C(CCn1c(=S)oc2ccccc21)N1CCCCC1 | ? | 24 | 26* | ? | 3% | nt
CCOc1ccc(CCNC(=O)c2cc(=O)[nH]c3ccc(S(=O)(=O)N(CC)CC)cc23)cc1OCC | 15µM* | 4 | -1 | ? | 5% | 1%
Cc1ccccc1OCCC(=O)N1CCN(S(=O)(=O)c2ccc(Br)cc2)CC1 | -19% | nt | nt | ? | -1% | nt
O=C(CSc1ccc(F)cc1)Nc1ccccc1Br | ? | 66 | 33* | 7% | -5% | nt
